CYP2C9 act – CYP2C9 (human) activation. actives 1.4% (n = 96,000). P11712. activation factor at 5 µM. recombinant CYP2C9, luciferin-H conversion, luminescence; stronger effect = higher value; factor 1 = untreated enzyme, 0 = blocked;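 active = activation factor of 2 or more for CYP2C9 at a 5 µM dose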
CYP2C19 act – increases human CYP2C19 enzyme activity; activation factor at 5 µM; AID 1025; P33261; 96,000 tested, under 10 active; recombinant CYP2C19, luciferin-H EGE luminescence; stronger effect = higher value; 0 = fully inhibited enzyme, 1 = untreated enzyme;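 active = activation factor of at least 2 at 5 µM in the primary screen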
Target sequence (P33261 whole entry, looked up): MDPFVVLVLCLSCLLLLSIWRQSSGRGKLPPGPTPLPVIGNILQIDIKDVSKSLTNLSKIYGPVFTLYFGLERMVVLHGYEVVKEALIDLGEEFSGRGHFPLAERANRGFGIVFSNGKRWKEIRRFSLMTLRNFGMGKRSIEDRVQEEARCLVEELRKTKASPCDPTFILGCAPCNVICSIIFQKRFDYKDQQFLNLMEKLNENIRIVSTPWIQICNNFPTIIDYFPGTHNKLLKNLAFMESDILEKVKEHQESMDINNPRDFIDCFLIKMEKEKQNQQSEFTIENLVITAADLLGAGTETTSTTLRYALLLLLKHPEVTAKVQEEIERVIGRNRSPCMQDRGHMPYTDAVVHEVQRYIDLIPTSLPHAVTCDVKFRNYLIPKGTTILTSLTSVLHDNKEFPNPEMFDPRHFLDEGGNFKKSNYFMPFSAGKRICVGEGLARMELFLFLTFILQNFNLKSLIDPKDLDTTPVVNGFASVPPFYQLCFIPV
CYP2C19 inhib – blocks human cytochrome P450 2C19 | actives 21% (n = 96,000) | CYP2C19 Supersomes, luciferin-H EGE luminescence, 30 min | inhibition, % at 5 µM | AID 778 | P33261;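 active = CYP2C19 inhibition above a set limit at 5 µM in the primary screen, cut at about 50% in these data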
CYP2C9 inhib – blocks human cytochrome P450 2C9; inhibition, % at 5 µM; AID 777; P11712; CYP2C9 Supersomes, luciferin-H conversion, luminescence; actives 20% (n = 96,000);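 active = blocking of liver enzyme CYP2C9 beyond about 50% at 5 µM, limit read from the data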
Cav3 T inh – human Cav3.2 channel inhibition, primary screen. O95180. Cav3.2-expressing cells, Fluo-4 calcium fluorescence FDSS; stronger effect = lower value. B-score at 10 µM. actives 4% (n = 100,000). AID 449739;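 active = single-dose well whose peak fluorescence ratio is a statistical outlier from its plate by either plate-standardised score or position-corrected B-score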
Each line names hits and unclear results; the compound was inactive in the other large screens. Compounds with a hit are over-represented: about 27% of the library has one in this group of screens.

COc1ccc(NC(=O)CN(C)S(=O)(=O)c2ccc3c(c2)OCCO3)c2ncccc12	none
O=S(=O)(Cc1ccccc1)Nc1ccc(S(=O)(=O)NCC2CCCO2)cc1 (stereo unspecified)	none
O=C(OCc1ccccc1)c1cccc(-c2nnn(Cc3ccccc3)n2)c1	CYP2C9 inhib 63, Cav3 T inh -4.1
Cc1cc2oc(=O)cc(CN3CCCCC3)c2cc1C(C)C	Cav3 T inh -4.7
OC(CN1C2=NCCN2c2ccccc21)c1ccc2c(c1)OCO2 (stereo unspecified)	none
COc1ccc(OC)c(NC(=O)CSc2nnc(CNc3ccc(C)cc3C)o2)c1	CYP2C19 inhib 81
O=c1[nH]c2cccnc2n1Cc1ccccc1	CYP2C19 inhib 51, CYP2C9 inhib 94
CCOC(=O)C1=C(C)OC(N)=C(C#N)C1c1ccoc1 (stereo unspecified)	CYP2C19 inhib 53.5
COc1ccccc1C(=O)Nc1ccccc1SC	none
CC(=O)Nc1sc2c(c1C(c1ccccc1Cl)N1CCN(CCO)CC1)CCCC2 (stereo unspecified)	none (no result: CYP2C9 act, CYP2C19 act, CYP2C19 inhib, CYP2C9 inhib)
COc1ccc(C2/C=C\CN(Cc3ccc(N(C)C)cc3)CC(=O)N2Cc2ccc(F)cc2)cc1 (stereo unspecified)	none (no result: CYP2C9 act, CYP2C19 act, CYP2C19 inhib, CYP2C9 inhib)
COCc1n[nH]c(=S)n1-c1ccccc1	none
CC(C)OC(=O)C(C)Oc1ccc(C(=O)NCCc2ccccc2)cc1 (stereo unspecified)	none
CSCCC(NC(=O)c1ccc(Cl)cc1)C(=O)NC(C)(C)C (stereo unspecified)	CYP2C9 inhib 62.3
CCCOc1ccc(CSc2nc3ccccc3[nH]2)cc1	CYP2C9 inhib 90 (no result: Cav3 T inh)
CC(C)CC(C(=O)OCC(=O)Nc1ncc(Cl)cc1Cl)N1C(=O)c2ccccc2C1=O (stereo unspecified)	none
Cc1cc(C)nc(SCc2nnc(SCC(=O)Nc3ccccc3C)n2Cc2ccco2)n1	CYP2C19 inhib 62, CYP2C9 inhib 70
Cc1ccccc1C(=O)Nc1cccc(NC(=O)c2ccc(-c3ccc(Br)cc3)o2)c1	CYP2C9 inhib 56 (no result: Cav3 T inh)
Cc1ccn2c(C(=O)c3ccc(Cl)cc3)cnc2c1	CYP2C19 inhib 79, CYP2C9 inhib 75
N=C1C(c2nc3ccccc3s2)=C(O)CN1CCCO	none
CSCCC1NC2(C(=O)Nc3c(C)cc(Cl)cc32)[C@@H]2C(=O)N(C3CCCC3)C(=O)[C@H]12 (stereo partly specified)	CYP2C9 inhib 60
CCCCS/C(N)=N/N=C/c1ccccc1O	CYP2C19 inhib 88, CYP2C9 inhib 82
CCCCc1ccc(NC(=O)CC(C)=O)cc1	none
CCC(=O)Oc1ccc(/C(CC)=C(\CC)c2ccc(OC(=O)CC)cc2)cc1	none (no result: CYP2C9 act, CYP2C19 act, CYP2C19 inhib, CYP2C9 inhib)
C=CCn1c(SCC(=O)Nc2c(C)cccc2C)nnc1-c1cnccn1	CYP2C19 inhib 99.9
O=C1C2C3C=CC(C3)C2C(=O)N1c1n[nH]c(CCc2ccccc2)n1 (stereo unspecified)	none
COC(=O)c1cccc(NC(=O)Cn2cnc3c2c(=O)n(C)c(=O)n3C)c1	CYP2C9 inhib 61
COc1ccc(S(=O)(=O)N2CCCCCC2)cc1C(=O)OCc1c(C)noc1C	CYP2C19 inhib 50, CYP2C9 inhib 86
Cc1ccc(C(C)C)c(OCC(=O)c2c(O)c3ccccc3oc2=O)c1	Cav3 T inh -7.6 (no result: CYP2C9 act, CYP2C19 act, CYP2C19 inhib, CYP2C9 inhib)
O=C(NCCO)c1ccc2c(c1)S(=O)(=O)c1ccccc1C2=O	none
CCC(=O)c1ccc(OCCN2CCOCC2)cc1	none
COc1ccc(C(=O)NC(=S)NCCO)cc1Br	none
COc1ccccc1CNC(=O)CN1C(=O)C(C)N(c2ccc(C)cc2)C1=O (stereo unspecified)	none
COC1(OC)C(/C=C/c2ccc(C)cc2)C(C#N)(C#N)C1(OC)OC (stereo unspecified)	none (no result: CYP2C9 act, CYP2C19 act, CYP2C19 inhib, CYP2C9 inhib)
CCOC(=O)c1sc(NC(=O)CSc2ccccn2)c(C#N)c1C	none
O=c1[nH]c2c(s1)C(c1ccccc1)C1C3CCC(C3)C1S2 (stereo unspecified)	none
CC1CCN(CCCNC(=O)c2cc3sccc3n2C)CC1	none
OCCSc1c(F)c(SCCO)c(SCCO)c(F)c1SCCO	CYP2C9 inhib 70
C=CCN1C(=O)C(CC(=O)Nc2ccccc2)SC1=Nc1c(C)n(C)n(-c2ccccc2)c1=O (stereo unspecified)	none
COCCOC(=O)C1=C(C)N(Cc2ccccc2)C(=O)NC1c1cccc(OC)c1OC (stereo unspecified)	CYP2C19 inhib 99, CYP2C9 inhib 90
CCOc1ccccc1NS(=O)(=O)c1c(C)noc1C	CYP2C19 inhib 75, CYP2C9 inhib 71
COc1ccc(C(C(=O)NC2CCCC2)N(Cc2ccccc2)C(=O)CNC(=O)c2ccco2)cc1 (stereo unspecified)	none
c1ccc2c(c1)CCN(c1ncnc3c1[nH]c1ccccc13)C2	CYP2C19 inhib 95.4, CYP2C9 inhib 94.6 (no result: Cav3 T inh)
CCCC1c2ccc(C)n2CCN1C(=O)Nc1ccc(F)cc1 (stereo unspecified)	none
Cn1c(SCC(=O)OCC(=O)c2ccccc2)nnc1-c1cccs1	none
CCCNc1nc(Nc2ccc(C)cc2)nc(N2CCCC2)n1	none
Fc1ccc(CSc2nc3ccccc3[nH]2)cc1	CYP2C19 inhib 93, CYP2C9 inhib 56 (no result: Cav3 T inh)
COC(=O)C(NC(=O)c1ccc(C)cc1)(Nc1cccc(C)n1)C(F)(F)F (stereo unspecified)	Cav3 T inh -4.6 (no result: CYP2C9 act, CYP2C19 act, CYP2C19 inhib, CYP2C9 inhib)
NC(=O)C1CCN(C(=O)CSc2nc3ccccc3[nH]2)CC1	none
O=C(CCCc1nc(-c2ccc(Cl)cc2)no1)N1CCOCC1	none (no result: CYP2C9 act, CYP2C19 act, CYP2C19 inhib, CYP2C9 inhib)
CCc1ccc(-c2cc(C(F)(F)F)n3nc(C(=O)Nc4c(C)nn(Cc5ccc(F)cc5)c4C)cc3n2)s1	CYP2C9 inhib 70
CCOc1cc(-c2ccc(N)c(OCC)c2)ccc1N	CYP2C19 inhib 98, CYP2C9 inhib 91, Cav3 T inh -5.4
O=c1[nH]c2c(c3c1CCCC3)CCCC2	none
Nn1c(Cc2cccc3ccccc23)nnc1SC1CCOC1=O (stereo unspecified)	CYP2C9 act 2.9, CYP2C19 inhib 55
O=C(Nc1cc(S(=O)(=O)N2CCOCC2)ccc1Cl)C(=O)c1c(-c2ccccc2)cc2ccccn12	CYP2C9 inhib 69.8
COc1cccc(-c2cc3c(=O)n(-c4ccccc4)c(=S)[nH]c3s2)c1	none
c1ccc2c(-c3nc4ncccc4o3)cccc2c1	CYP2C9 act 3.3 (no result: Cav3 T inh)
Cc1cc(C)n2nc3nc4c(cc3c2n1)CCCC4	none
CCCNc1nc(-c2cc(-c3ccc(Cl)cc3)on2)cc(C(C)C)n1	none (no result: CYP2C9 act, CYP2C19 act, CYP2C19 inhib, CYP2C9 inhib)
OC(COc1c(Br)cc(Br)cc1Br)CN1CCOCC1 (stereo unspecified)	CYP2C19 inhib 92
CC(C)(C)c1ccc(OCC(=O)NCc2ccco2)cc1	none
CCOc1cc(/C=N/NC(=O)COc2ccc(C)cc2)ccc1OC(=O)c1cccs1	CYP2C9 inhib 68.9
CCOC(=O)CSC1=C(C#N)C(c2ccccc2)C(C(C)=O)=C(C)N1 (stereo unspecified)	CYP2C19 inhib 58, CYP2C9 inhib 59
Cc1nc2c3cc(Cl)ccc3n(CCN3CCCCC3)c2s1	none
